The record followed here is PubChem BioAssay (EPA / NIEHS).

In experiment [1] the target is Retinoic acid receptor alpha (Homo sapiens) (UniProt P10276). Briefly: NVS_NR_hRAR_Antagonist: NovaScreen (NVS) Nuclear Receptor Binding Assay for human Retinoic Acid Alpha Receptor Antagonism (RAR) (AID 2283358). The essentials:
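Cell-free TR-FRET binding assay on extracted receptor protein, run in antagonist mode; signal read 2 hours after chemical dosing. Loss of signal was fitted relative to DMSO baseline. Screened at 25 uM in duplicate, actives followed up in concentration series.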

Experiment [2] deals with human Peroxisome Proliferator-activated Receptor alpha (PPARa), PPARA (gene 5465) (UniProt Q07869). Briefly: NVS_NR_hPPARa: NovaScreen (NVS) Nuclear Receptor Binding Assay for human Peroxisome Proliferator-activated Receptor alpha (PPARa) (AID 2283359).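 Further: activity means loss of TR-FRET signal versus DMSO baseline.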 The essentials:
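Cell-free binding assay with extracted human protein, read by TR-FRET 1 h after chemical dosing. Loss of signal relative to DMSO baseline indicates binding. Primary screen used duplicate single concentration (25 uM); actives followed up in concentration series.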

The target of a further experiment is PGR (gene 5241) (UniProt P06401). Briefly: NVS_NR_hPR: NovaScreen (NVS) Nuclear Receptor Binding Assay for human Progestron Receptor (PR) (AID 2283360).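 Further: active means loss of bound radioligand signal versus DMSO baseline.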 The procedure, abridged:
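Competitive displacement of a labelled radioligand from T47D-derived receptor protein is measured in a cell-free format. Initial testing uses 25 uM in duplicate, with positive and negative controls on every plate.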

The target in experiment [3] is Glucocorticoid receptor (Homo sapiens) (UniProt P04150). Briefly: NVS_NR_hGR: NovaScreen (NVS) Nuclear Receptor Binding Assay for human Glucocorticoid Receptor (GR) (AID 2283363).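 On AC50: activity is loss of specific radioligand binding signal relative to DMSO.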 The essentials: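 Cell-free radioligand binding with extracted receptor protein, read by filter-based scintillation counting 16 hours after dosing. Loss of specific signal versus DMSO baseline was scored. Primary screen ran in duplicate at 25 uM; actives were followed up in concentration series.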
Sequence of Glucocorticoid receptor (Homo sapiens) (P04150 whole entry, looked up): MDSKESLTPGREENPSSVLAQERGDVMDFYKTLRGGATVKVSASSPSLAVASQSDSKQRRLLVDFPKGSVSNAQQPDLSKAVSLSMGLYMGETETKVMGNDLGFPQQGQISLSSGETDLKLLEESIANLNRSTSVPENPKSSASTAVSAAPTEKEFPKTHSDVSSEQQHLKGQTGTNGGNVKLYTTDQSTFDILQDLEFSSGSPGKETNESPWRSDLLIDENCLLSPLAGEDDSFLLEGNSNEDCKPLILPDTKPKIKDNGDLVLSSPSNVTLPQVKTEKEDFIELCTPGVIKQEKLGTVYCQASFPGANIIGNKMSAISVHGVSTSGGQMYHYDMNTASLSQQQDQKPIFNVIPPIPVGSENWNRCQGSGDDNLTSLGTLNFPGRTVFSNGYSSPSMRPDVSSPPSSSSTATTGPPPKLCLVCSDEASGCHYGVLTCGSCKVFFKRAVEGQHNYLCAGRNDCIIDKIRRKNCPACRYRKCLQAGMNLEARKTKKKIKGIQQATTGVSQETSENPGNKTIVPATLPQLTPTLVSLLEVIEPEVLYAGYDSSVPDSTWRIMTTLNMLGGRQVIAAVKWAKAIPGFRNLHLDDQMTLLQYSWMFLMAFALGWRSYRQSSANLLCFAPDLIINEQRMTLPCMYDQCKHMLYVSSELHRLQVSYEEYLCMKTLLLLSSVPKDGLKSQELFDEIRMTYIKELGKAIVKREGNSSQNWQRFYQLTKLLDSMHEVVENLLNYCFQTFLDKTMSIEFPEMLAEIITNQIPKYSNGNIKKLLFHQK

Experiment [4] has as its target Nuclear receptor subfamily 1 group I member 2 (Homo sapiens) (UniProt O75469). The experiment can be described thus: NVS_NR_hPXR: NovaScreen (NVS) Nuclear Receptor Binding Assay for human Pregnane X Receptor (PXR) (AID 2283365).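 Further: a drop in FRET signal versus DMSO baseline means the compound binds.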 The procedure, abridged: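 Cell-free TR-FRET binding assay with extracted human PXR protein, read 2 h after dosing. Primary screen run in duplicate at 25 uM, actives followed in concentration series; loss of signal fitted against DMSO baseline.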

Experiment [5] deals with human Dopamine Transporter (DAT), SLC6A3 (gene 6531) (UniProt Q01959). Briefly: NVS_TR_hDAT: NovaScreen (NVS) Transporter Assay for human Dopamine Transporter (DAT) (AID 2283374).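 Further: activity means loss of bound radioligand signal relative to DMSO.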 The procedure, abridged:
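Cell-free radioligand binding to extracted human DAT protein, read 1 h after dosing by filter-based scintillation counting. Loss of specific binding scored against DMSO baseline; primary screen in duplicate at 25 uM, actives then run in concentration series.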

Experiment [6] deals with rat Androgen Receptor (AR), Ar (gene 24208) (UniProt P15207). The experiment can be described thus: NVS_NR_rAR: NovaScreen (NVS) Nuclear Receptor Binding Assay for rat Androgen Receptor (AR) (AID 2283366). The essentials:
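Cell-free radioligand binding on extracts of prostate from testosterone-pretreated rats, read by filter-based scintillation counting 18 h after dosing. Loss of bound signal fitted positively versus DMSO; primary screen in duplicate at 25 uM, actives followed up in concentration series.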

In experiment [7] the test system is guinea pig Dopamine Transporter (DAT), gene 100714898. The experiment can be described thus: NVS_TR_gDAT: NovaScreen (NVS) Transporter Assay for guinea pig Dopamine Transporter (DAT) (AID 2283369).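 Further: active compounds lower bound radioligand signal relative to DMSO.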 The essentials:
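Guinea pig striatal membranes, cell-free radioligand binding with filter-based scintillation counting, read 2 h after dosing. Loss of signal versus DMSO baseline; single-concentration primary (25 uM) then concentration-response up to 50 uM.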

Experiment [8] addresses guinea pig Sigma Receptor, Non-selective Binding, SIGMAR1 (gene 100135589) (UniProt Q60492). The experiment can be described thus: NVS_OR_gSIGMA_NonSelective: NovaScreen (NVS) Nuclear Receptor Binding Assay for guinea pig Sigma Receptor, Non-selective Binding (AID 2283367). The procedure, abridged: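 Guinea pig brain membranes, cell-free radioligand binding; read 1 h after dosing by filter-based scintillation counting. Loss of signal vs DMSO baseline taken as displacement. Primary screen single concentration 25 uM in duplicate; actives retested in concentration series.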

Experiment [9] deals with Estrogen receptor beta (Homo sapiens) (UniProt Q92731). The experiment can be described thus: OT_ER_ERbERb_0480: Odyssey Thera (OT) 8-hour HEK293T Protein-Complementation Assay for Estrogen Receptor-beta/-beta Homodimer (AID 2283357).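 Further: active means signal gain over DMSO baseline.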 The procedure, abridged:
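Readout: increase in mean fluorescence intensity (nucleus for agonists; nucleus plus cytoplasm for antagonists) relative to DMSO, from a reporter-fragment complementation of human ER-beta LBD homodimer in HEK293T cells dosed 8 hours.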

The target of experiment [10] is human Thyroid Receptor Alpha (TRa), THRA (gene 7067) (UniProt P10827). Briefly: NVS_NR_hTRa_Antagonist: NovaScreen (NVS) Nuclear Receptor Binding Assay for human Thyroid Receptor Alpha Antagonism (TRa) (AID 2283362).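 Further: activity is loss of signal relative to DMSO baseline.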 The procedure, abridged: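 Cell-free AlphaLISA chemiluminescent binding read 1 h after dosing, antagonist mode; signal loss versus DMSO baseline. Primary screen in duplicate at 25 uM, then concentration series for actives.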
Sequence of human Thyroid Receptor Alpha (TRa), THRA (gene 7067) (P10827 whole entry, looked up): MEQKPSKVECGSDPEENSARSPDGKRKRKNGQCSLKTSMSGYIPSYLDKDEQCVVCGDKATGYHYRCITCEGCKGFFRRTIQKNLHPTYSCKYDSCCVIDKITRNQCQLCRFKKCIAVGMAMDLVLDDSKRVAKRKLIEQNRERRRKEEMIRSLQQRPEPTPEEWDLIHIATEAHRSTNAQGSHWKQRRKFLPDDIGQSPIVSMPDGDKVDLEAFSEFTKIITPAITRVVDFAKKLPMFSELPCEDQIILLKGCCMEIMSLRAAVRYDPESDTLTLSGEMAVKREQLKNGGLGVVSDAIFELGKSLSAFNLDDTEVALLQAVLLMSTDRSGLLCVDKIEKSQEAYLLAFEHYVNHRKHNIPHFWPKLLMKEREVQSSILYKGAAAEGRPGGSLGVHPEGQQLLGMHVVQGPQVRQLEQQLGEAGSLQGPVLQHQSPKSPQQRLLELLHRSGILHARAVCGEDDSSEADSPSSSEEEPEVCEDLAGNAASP

Experiment [11] addresses rat Serotonin Transporter (SERT), Slc6a4 (gene 25553) (UniProt P31652). The experiment can be described thus: NVS_TR_rSERT: NovaScreen (NVS) Transporter Assay for rat Serotonin Transporter (SERT) (AID 2283375). The essentials:
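Rat forebrain membranes; radioligand displacement at SERT read by filter-based scintillation counting, 1 h after dosing. Screened in duplicate at 25 uM, actives then run in concentration series; loss of signal versus DMSO baseline.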

For experiment [12], the target named is Peroxisome proliferator-activated receptor gamma (Homo sapiens) (UniProt P37231). The experiment can be described thus: NVS_NR_hPPARg: NovaScreen (NVS) Nuclear Receptor Binding Assay for human Peroxisome Proliferator-activated Receptor gamma (PPARg) (AID 2283370). The procedure, abridged: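 Cell-free fluorescence polarization binding to human PPARg protein, read 2 h after dosing. Primary screen in duplicate at 25 uM, actives followed in concentration series; loss of signal relative to DMSO scored.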
Sequence of Peroxisome proliferator-activated receptor gamma (Homo sapiens) (P37231 whole entry, looked up): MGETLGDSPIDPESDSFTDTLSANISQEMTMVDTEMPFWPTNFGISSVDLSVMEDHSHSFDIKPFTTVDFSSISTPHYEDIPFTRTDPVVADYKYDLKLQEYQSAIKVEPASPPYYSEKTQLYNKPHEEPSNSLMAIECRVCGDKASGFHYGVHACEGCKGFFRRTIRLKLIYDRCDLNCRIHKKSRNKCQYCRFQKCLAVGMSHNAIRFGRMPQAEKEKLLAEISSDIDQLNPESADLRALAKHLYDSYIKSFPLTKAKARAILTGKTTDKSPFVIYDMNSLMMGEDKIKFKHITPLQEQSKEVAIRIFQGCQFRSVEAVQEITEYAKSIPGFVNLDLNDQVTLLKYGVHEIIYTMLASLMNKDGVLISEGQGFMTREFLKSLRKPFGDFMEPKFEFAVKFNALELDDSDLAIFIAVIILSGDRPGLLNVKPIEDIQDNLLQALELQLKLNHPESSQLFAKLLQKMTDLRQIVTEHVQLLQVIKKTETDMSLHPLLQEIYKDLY

SMILES strings stand for the structures. Results filed as inconclusive are left out. Calls of active or inactive are those of the source. How the source made its calls: active means hit-call score of the fitted dose curve at least 0.9, where 1 is the maximum; inconclusive means response in the unintended direction; inactive means score below 0.9.

Sequence of PGR (gene 5241) (P06401 whole entry, looked up): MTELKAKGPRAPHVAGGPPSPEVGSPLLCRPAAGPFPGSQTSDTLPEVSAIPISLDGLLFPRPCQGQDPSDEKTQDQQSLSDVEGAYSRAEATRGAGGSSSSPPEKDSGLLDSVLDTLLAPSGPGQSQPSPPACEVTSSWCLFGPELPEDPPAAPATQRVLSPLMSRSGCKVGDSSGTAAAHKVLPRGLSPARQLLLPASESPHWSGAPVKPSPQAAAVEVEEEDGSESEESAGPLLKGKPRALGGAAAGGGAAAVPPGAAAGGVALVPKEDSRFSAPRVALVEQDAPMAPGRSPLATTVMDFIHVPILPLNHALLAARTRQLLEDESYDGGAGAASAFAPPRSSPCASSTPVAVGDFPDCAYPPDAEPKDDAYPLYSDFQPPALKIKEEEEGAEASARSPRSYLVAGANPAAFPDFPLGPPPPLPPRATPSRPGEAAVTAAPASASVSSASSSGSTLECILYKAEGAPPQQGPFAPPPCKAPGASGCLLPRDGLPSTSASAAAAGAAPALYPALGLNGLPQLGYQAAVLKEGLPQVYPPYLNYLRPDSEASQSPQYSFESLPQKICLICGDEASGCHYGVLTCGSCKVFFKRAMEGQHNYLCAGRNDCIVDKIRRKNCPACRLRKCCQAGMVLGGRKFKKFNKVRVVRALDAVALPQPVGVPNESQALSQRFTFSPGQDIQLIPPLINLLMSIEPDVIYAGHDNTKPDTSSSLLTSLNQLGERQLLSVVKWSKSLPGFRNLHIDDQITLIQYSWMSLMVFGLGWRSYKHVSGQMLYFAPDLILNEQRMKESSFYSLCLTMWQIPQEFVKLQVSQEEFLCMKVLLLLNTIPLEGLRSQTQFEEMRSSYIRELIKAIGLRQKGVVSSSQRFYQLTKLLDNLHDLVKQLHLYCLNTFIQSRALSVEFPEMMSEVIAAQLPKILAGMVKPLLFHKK
Sequence of rat Serotonin Transporter (SERT), Slc6a4 (gene 25553) (P31652 whole entry, looked up): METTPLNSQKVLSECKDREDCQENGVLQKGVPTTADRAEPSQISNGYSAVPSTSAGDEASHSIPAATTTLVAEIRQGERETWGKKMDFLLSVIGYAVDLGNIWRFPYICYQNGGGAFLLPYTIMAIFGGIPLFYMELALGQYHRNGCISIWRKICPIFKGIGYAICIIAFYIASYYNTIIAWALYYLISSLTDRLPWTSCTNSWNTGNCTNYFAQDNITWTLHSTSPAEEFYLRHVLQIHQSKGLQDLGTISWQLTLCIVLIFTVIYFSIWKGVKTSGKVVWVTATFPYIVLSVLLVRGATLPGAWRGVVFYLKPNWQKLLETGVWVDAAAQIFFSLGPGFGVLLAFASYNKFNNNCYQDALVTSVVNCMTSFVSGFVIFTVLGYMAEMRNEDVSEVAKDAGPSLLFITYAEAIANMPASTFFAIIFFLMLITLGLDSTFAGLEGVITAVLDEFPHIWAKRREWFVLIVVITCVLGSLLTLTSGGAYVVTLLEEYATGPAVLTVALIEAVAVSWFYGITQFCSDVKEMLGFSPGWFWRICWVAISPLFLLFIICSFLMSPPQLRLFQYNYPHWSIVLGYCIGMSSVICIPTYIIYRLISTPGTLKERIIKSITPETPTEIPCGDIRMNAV
Sequence of Nuclear receptor subfamily 1 group I member 2 (Homo sapiens) (O75469 whole entry, looked up): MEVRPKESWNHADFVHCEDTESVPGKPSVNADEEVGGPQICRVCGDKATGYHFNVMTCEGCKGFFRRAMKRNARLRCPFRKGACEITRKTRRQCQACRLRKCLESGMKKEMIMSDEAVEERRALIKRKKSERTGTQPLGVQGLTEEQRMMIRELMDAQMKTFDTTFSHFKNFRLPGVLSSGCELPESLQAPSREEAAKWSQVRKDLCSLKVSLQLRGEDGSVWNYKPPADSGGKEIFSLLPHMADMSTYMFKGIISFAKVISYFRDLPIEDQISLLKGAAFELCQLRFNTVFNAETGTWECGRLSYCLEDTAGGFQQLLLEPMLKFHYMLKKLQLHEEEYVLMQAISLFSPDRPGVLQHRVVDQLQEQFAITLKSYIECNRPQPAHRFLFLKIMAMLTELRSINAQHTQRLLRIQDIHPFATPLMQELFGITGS
Sequence of human Dopamine Transporter (DAT), SLC6A3 (gene 6531) (Q01959 whole entry, looked up): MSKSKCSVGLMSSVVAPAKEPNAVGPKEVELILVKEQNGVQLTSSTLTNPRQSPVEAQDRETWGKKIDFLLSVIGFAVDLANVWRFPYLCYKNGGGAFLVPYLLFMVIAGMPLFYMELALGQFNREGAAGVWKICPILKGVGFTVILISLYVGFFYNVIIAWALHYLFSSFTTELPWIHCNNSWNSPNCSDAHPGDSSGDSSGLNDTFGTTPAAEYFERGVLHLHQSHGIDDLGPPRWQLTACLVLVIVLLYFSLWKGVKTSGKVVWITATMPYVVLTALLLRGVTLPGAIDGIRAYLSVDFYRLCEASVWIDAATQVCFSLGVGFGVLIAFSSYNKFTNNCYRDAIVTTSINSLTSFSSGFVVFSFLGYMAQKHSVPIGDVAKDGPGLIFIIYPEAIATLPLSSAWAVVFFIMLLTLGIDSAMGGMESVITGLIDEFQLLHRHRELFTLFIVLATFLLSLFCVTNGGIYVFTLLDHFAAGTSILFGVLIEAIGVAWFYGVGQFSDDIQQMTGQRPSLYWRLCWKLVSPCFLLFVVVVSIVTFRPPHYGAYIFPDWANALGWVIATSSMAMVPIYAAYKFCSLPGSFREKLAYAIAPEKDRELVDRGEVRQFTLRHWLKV
Sequence of Estrogen receptor beta (Homo sapiens) (Q92731 whole entry, looked up, the tested form may be a part): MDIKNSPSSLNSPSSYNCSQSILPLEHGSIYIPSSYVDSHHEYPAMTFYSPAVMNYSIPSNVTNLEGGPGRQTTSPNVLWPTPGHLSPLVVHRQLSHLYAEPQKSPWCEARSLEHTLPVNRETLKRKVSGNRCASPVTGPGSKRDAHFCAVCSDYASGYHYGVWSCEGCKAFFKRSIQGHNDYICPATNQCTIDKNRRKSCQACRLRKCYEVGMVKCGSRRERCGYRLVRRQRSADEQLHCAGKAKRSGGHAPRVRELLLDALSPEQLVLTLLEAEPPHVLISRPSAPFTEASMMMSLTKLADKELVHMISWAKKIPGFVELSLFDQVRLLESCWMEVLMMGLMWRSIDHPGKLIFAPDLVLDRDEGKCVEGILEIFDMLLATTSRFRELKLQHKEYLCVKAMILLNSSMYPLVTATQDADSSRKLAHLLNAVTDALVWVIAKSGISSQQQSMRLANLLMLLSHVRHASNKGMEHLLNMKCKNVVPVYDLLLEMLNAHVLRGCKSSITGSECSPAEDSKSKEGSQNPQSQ

With `CCCCCCCCCCCCc1cccc(S(=O)(=O)O)c1`, the AC50 was 22.5 µM (active) in experiment [1]; 9.25 µM (active) in [2]; 15.9 µM (active) with PGR (gene 5241); 4.55 µM (active) in experiment [3]; 26.6 µM (active) in [4]; 32.9 µM (active) in [5].

Take `Cc1ccccc1OP(=O)(Oc1ccccc1C)Oc1ccccc1C`: in the experiment with PGR (gene 5241), the compound was called inactive.

`OC(Cc1ccccc1Cl)(Cn1[nH]cnc1=S)C1(Cl)CC1` (stereo unspecified): the compound was called inactive (in the experiment with PGR (gene 5241); in experiment [6]).

In the case of `Oc1cccc(-c2ccccc2)c1`, the concentration at half-maximal activity (AC50) in [7] was 13.9 µM (active); in experiment [5], 10.6 µM (active). Take `CCCCCCCCCCBr`: in experiment [8], the AC50 is 0.87 µM (active). As for `Clc1cccc(Cl)c1Cl`, the outcome (in experiment [1]; with PGR (gene 5241); in [4]) was inactive. As to `Cc1cccc(OP(=O)(Oc2cccc(C)c2)Oc2cccc(C)c2)c1`, in [3], the call was inactive. Take `COc1nn(C(=O)NS(=O)(=O)c2ccccc2OC(F)(F)F)c(=O)n1C`: the compound was classed as inactive in [9]. For the same compound, in [4], the AC50 was 23.4 µM (active). With `CCOc1cc(C=O)ccc1O`, the outcome in experiment [10] was inactive. Regarding `O=C1C=CC(=O)c2ccccc21`, the half-maximal activity concentration (AC50) with PGR (gene 5241) is 38.6 µM (active); in experiment [3], 4.63 µM (active); in experiment [7], 5.42 µM (active); in experiment [11] it was 28.9 µM (active). The result in experiment [6] was inactive. In the case of `Oc1c(Cl)cc(Cl)cc1Cl`, the call in [9] was inactive.

Regarding `N#Cc1ccccc1N`, the AC50 in [11] was 17.6 µM (active). Regarding `CN(N=O)C(N)=O`, in experiment [9], the outcome was inactive. In the case of `C[C@]12CC[C@@H](O)C[C@@H]1CC[C@@H]1[C@@H]2CC[C@]2(C)C(=O)CC[C@@H]12`, the result with PGR (gene 5241) was inactive. For `COc1ccc(N)cc1`, in experiment [4], the result was inactive. As to `Cc1ccc2nc3sc(=O)sc3nc2c1`, in experiment [3], the AC50 was 1.64 µM (active). `CCOC(=O)CCN(SN(C)C(=O)Oc1cccc2c1OC(C)(C)C2)C(C)C`: the AC50 in experiment [8] was 15.8 µM (active).

For `CC(C)(C)c1ccccc1O`, the AC50 in [9] was 50 µM (active). For the same compound, the outcome in [2], in experiment [7] and in experiment [5] was inactive. Regarding `Nc1ccc(N)cc1`, the compound was called inactive in experiment [9]. Moreover, the AC50 in [10] was 31.7 µM (active); in [4], 25 µM (active). `CCC[CH2][Sn]([CH2]CCC)([CH2]CCC)[CH2]CCC`: the result in experiment [9] and in experiment [12] was inactive. For `O=[N+]([O-])c1ccccc1O`, the compound was called inactive in [9] and in [12]. `COc1ccccc1N`: the compound was called inactive in [12]. As to `O=[N+]([O-])c1cccc2ccccc12`, in experiment [11], the AC50 is 9.17 µM (active).

As for `[Cl][Sn]([c]1ccccc1)([c]1ccccc1)[c]1ccccc1`, the AC50 is 3.31 µM (active) in [3], 2.42 µM (active) in experiment [6] and 2.89 µM (active) in experiment [5]. Regarding `Nc1ncn[nH]1`, the call in experiment [9], in experiment [10] and in experiment [4] was inactive. As to `Cc1ccc(CCl)cc1`, in experiment [11], the AC50 is 16.6 µM (active).

As usually defined, the AC50 is the concentration giving half of the maximal activity seen.
